# PubChem BioAssay (NCI)
# Compounds without any hit were thinned out: in the full panel of roughly 79,000, 15% have a hit. Values without a mark were called inactive. Active and inactive are the calls of the source. Rule as the data show it: active = growth inhibition above about 70%; inactive = the rest.
# Assay: NCI Yeast Anticancer Drug Screen. Data for the rad52 strain (AID 147);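 also: 0% = growth of vehicle-treated control cultures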
# Details: S. cerevisiae rad52 mutant growth inhibition, stronger effect = higher value
# Description: Growth inhibition of yeast strains with defined genetic alterations is measured as a screen for potential anti-cancer activity. Selected strains with alterations in DNA damage repair or cell cycle control were exposed to compounds and growth inhibition was measured relative to vehicle treated controls. The strain used in this assay is rad52
Structure (SMILES),growth inhibition (at 1.2 µM) [%],growth inhibition (at 3.7 µM) [%],growth inhibition (at 11.0 µM),growth inhibition (at 33.0 µM),growth inhibition (at 100.0 µM)
O=C1C(/C=C/c2ccc(Cl)cc2)=NNC2N1N=C1NC(=O)C3(NN12)c1ccccc1-c1ccccc13 (stereo not given),-2,-2,-1%,-3%,10%
CCCCCc1c(CCCC)c(=O)[nH]c2cc(CNCC(OC)OC)ccc12,15,11,26%,98% (active),94% (active)
CN(CCOc1ccc(Cl)cc1)CCOc1ccc(Cl)cc1,8,18,50%,90% (active),99% (active)
CC1(C2CC2)C(C#N)(C#N)C1(C#N)C#N,2,10,22%,45%,78% (active)
COC1=CCC23C(=O)C=CC(=O)C2(C1)C(=O)c1ccccc1C3=O (stereo not given),-40,-35,12%,54%,89% (active)
O=C(Cc1ccccc1)NN1C(=O)C(Cl)C1c1cc(Br)cc(Br)c1O (stereo not given),4,33,92% (active),93% (active),88% (active)
CCOC(=O)/C(=C\c1cccc(C)c1)C(C)=O,-3,10,67%,91% (active),99% (active)
N#CSCC1COc2ccccc2O1 (stereo not given),-43,-47,-26%,72% (active),98% (active)
